Source: PubChem BioAssay
Compounds with a hit are over-represented: about 27% of the library has one in this group of screens.
CYP2C19 inh: human CYP2C19 inhibition | CYP2C19 Supersomes, luciferin-H EGE luminescence, 30 min | 21% of 96,000 active | AID 778 | inhibition, % at 5 µM | P33261;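 active = CYP2C19 inhibition above a set limit at 5 µM in the primary screen, cut at about 50% in these data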;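 also: plate controls were negative control wells for no effect and 2.5 mM tranylcypromine positive control for full effect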
Target sequence (P33261 whole entry, looked up): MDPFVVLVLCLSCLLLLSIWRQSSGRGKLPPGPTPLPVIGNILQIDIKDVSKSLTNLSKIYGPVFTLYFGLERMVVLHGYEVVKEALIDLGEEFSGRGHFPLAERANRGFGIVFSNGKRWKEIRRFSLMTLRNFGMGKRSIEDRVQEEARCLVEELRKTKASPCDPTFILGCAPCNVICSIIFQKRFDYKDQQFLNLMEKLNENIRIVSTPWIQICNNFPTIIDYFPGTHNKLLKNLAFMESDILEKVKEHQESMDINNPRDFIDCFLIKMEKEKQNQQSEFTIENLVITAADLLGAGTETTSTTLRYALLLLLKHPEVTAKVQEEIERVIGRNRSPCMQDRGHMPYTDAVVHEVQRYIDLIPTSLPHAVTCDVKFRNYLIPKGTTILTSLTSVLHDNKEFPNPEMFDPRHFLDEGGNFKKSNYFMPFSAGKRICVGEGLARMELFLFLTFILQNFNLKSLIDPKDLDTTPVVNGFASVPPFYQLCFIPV
CYP2C19 act: increases human CYP2C19 enzyme activity; recombinant CYP2C19, luciferin-H EGE luminescence; stronger effect = higher value; 0 = fully inhibited enzyme, 1 = untreated enzyme; activation factor at 5 µM; P33261; 96,000 tested, under 10 active;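 active = activation factor of at least 2 at 5 µM in the primary screen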;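 also: 0 = wells with 2.5 mM tranylcypromine and 1 = vehicle-only wells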
EphB4 antag: antagonists of human EphB4-ephrin-B2 interaction; P54760; EphB4 LBD / TNYL-RAW-Alexa532 peptide, fluorescence polarization; inhibition, % at 7 µM; 0.15% of 97,000 active; AID 720;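 active = inhibition above the screen-wide mean inhibition plus 3 SD, cut at about 15% in these data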;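 also: 0% = DMSO wells and 100% = excess unlabeled TNYL-RAW peptide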
CYP2C9 act: CYP2C9 (human) activation; P11712; recombinant CYP2C9, luciferin-H conversion, luminescence; stronger effect = higher value; factor 1 = untreated enzyme, 0 = blocked; activation factor at 5 µM; 1.4% of 96,000 active; AID 1024;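 active = activation factor of 2 or more for CYP2C9 at a 5 µM dose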;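 also: 0 = sulfaphenazole-blocked wells and 1 = vehicle-only wells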
CYP2C9 inh: inhibitors of human CYP2C9. AID 777. 20% of 96,000 active. inhibition, % at 5 µM. CYP2C9 Supersomes, luciferin-H conversion, luminescence. P11712;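 active = blocking of liver enzyme CYP2C9 beyond about 50% at 5 µM, limit read from the data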
The depositor's hits bear a star; x = not tested or not shown.

SMILES | CYP2C19 inh | CYP2C19 act | EphB4 antag | CYP2C9 act | CYP2C9 inh
Cc1sc2nc(C(C)Nc3ccccc3N3CCOCC3)[nH]c(=O)c2c1C (stereo not drawn) | 35 | 0.7 | 11 | 0.5 | 54*
COc1ccc(CCNC(=O)C2CCN(S(=O)(=O)c3cccc4nonc34)CC2)cc1OC | 27 | 0.7 | -17 | 0.8 | 18
CN(CC(=O)NCC1CCCO1)S(=O)(=O)c1cc(Cl)ccc1Cl (stereo not drawn) | 64* | 0.4 | 4 | 3.2* | -221
O=C(Nc1ccccc1)N1CCCCC1c1cccnc1 (stereo not drawn) | -8 | 1.1 | -2 | 1.2 | -16
COc1ccc(NC(=O)CN(c2cccc(C(F)(F)F)c2)S(C)(=O)=O)cc1OC | 40 | 0.6 | -4 | 0.7 | 31
Cc1onc(-c2ccccc2Cl)c1C(=O)N(C)C1CCCCC1 | 43 | 0.6 | 2 | 0.8 | 21
Cn1c(=O)oc2cc(S(=O)(=O)N3CCN(c4cccc(Cl)c4)CC3)ccc21 | 13 | 0.9 | x | 1 | -3
O=S1(=O)C[C@@H](N2CCOCC2)[C@H](N2CCOCC2)C1 | x | x | -8 | x | x
CCCCn1c(=O)[nH]c(=O)c2c1nc(CN1C(=O)c3ccccc3S1(=O)=O)n2CCC | 80* | 0.2 | 3 | 0 | 98*
COc1ccc(OCCSc2ncccn2)cc1 | 87* | 0.1 | 0 | 0.6 | 37
O=C(COC(=O)CCC(=O)c1ccc2c(c1)OCCO2)NCc1ccc2c(c1)OCO2 | 50 | 0.5 | 8 | 0.2 | 81*
CC(C)c1nnc(SCC(=O)NCc2ccc3c(c2)OCO3)n1C | x | x | -6 | x | x
CNC(=O)c1ccc(CNC(=O)OCC(F)(F)F)cc1 | 5 | 0.9 | 2 | 0.9 | 5
COc1cccc2c1OC1(C)CC2N(C(=O)c2ccco2)C(=S)N1c1ccc(F)cc1 (stereo not drawn) | 32 | 0.7 | 5 | 0.7 | 29
O=C(c1sc2ccccc2c1Cl)N(Cc1ccco1)C1CCS(=O)(=O)C1 (stereo not drawn) | 71* | 0.3 | 13 | 0.3 | 70*
COc1ccccc1NC(=O)Cc1noc(CSc2cccc[n+]2[O-])n1 | -3 | 1 | 2 | 1.1 | -13
OCCN(CCO)CC(O)COCCC12CC3CC(CC(C3)C1)C2 (stereo not drawn) | 18 | 0.8 | -7 | 0.9 | 13
CCC1(C)OC(=O)N2CCc3c(C)[nH]c4c(C)ccc(c34)C21C (stereo not drawn) | 69* | 0.3 | -5 | 0.3 | 70*
N=C1C(c2nc3ccccc3c(=O)[nH]2)=C(O)CN1c1ccccc1 | 12 | 0.9 | -2 | 2.2* | -116
COc1ccc(NC(=O)CSc2nc3ccccc3c(=O)n2CCNC(C)=O)c(OC)c1 | 48 | 0.5 | 8 | 0.5 | 51*
O=C(CN1CCCc2ccccc21)NCc1ccc2c(c1)OCO2 | 99* | 0 | x | 0.7 | 30
NCCCCCc1nnc(SCc2cccc(Cl)c2)o1 | 65* | 0.4 | 2 | 0.7 | 32
CCCCCn1c(N2CCC(Cc3ccccc3)CC2)nc2c1c(=O)[nH]c(=O)n2C | x | x | 1 | x | x
Cc1ccc(OCC(=O)N2CCCCCC2)c(C)c1 | 80* | 0.2 | -3 | 1.2 | -20
Cc1ccc(/C=N/Nc2ncc(Cl)cc2Cl)s1 | 23 | 0.8 | 3 | 1.2 | -24
SMILES | CYP2C19 inh | CYP2C19 act | EphB4 antag | CYP2C9 act | CYP2C9 inh
Cc1cc(C)n2cc(CSc3nnnn3-c3ccccc3C)nc2n1 | 35 | 0.6 | 5 | 2.7* | -174
Cc1ccc(S(=O)(=O)Cc2ccc(C(=O)NCc3cccs3)o2)cc1 | 29 | 0.7 | 10 | 0.3 | 72*
CCN(CC)S(=O)(=O)c1c(Br)cc(C)cc1Br | 41 | 0.6 | 2 | 2.5* | -154
COc1ccc(C(c2c(O)cc(C)oc2=O)c2c(O)cc(C)oc2=O)cc1 | 7 | 0.9 | -4 | 0.7 | 35
CCCn1c(C)cc(/C=C(\C#N)C(=O)OCC(=O)NC(=O)NCC)c1C | 20 | 0.8 | -4 | 1.5 | -50
Cc1cc(NC(=O)CCc2ccc(S(=O)(=O)N3CCOCC3)cc2)n(-c2ccccc2)n1 | x | x | 10 | x | x
Cc1ccc(Cl)cc1N1CCN(S(C)(=O)=O)CC1 | 46 | 0.5 | -4 | 0.9 | 15
CC(=O)c1cccc(NC(=O)c2cc3nc(C)cc(C)n3n2)c1 | -3 | 1 | 4 | 1 | -1
Fc1ccccc1CSc1nnc(-c2cccs2)o1 | 85* | 0.1 | -2 | 0.2 | 80*
C#CCn1c(S(=O)(=O)Cc2ccc(C)cc2)nc(-c2ccccc2)c1-c1ccccc1 | 61* | 0.4 | 3 | 0.3 | 67*
Cc1ccc2nc3sc(C(=O)N4CCOCC4)c(N)c3cc2c1 | 21 | 0.8 | 7 | 0.9 | 12
CCOc1ccc(N(CC(=O)NC2CCCCC2)C(=O)CNC(=O)c2ccco2)cc1 | x | x | -2 | x | x
Cc1ccc(C)c2[nH]c(=O)c(CCNC(=O)c3cc4ccccc4o3)cc12 | 46 | 0.5 | x | 0.5 | 52*
O=C(CN1C(=O)c2ccccc2S1(=O)=O)Nc1ccc(S(=O)(=O)N2CCCC2)cc1 | 42 | 0.6 | 1 | 0.1 | 92*
Cc1nonc1NC(=O)CSc1nnc(-c2ccoc2C)n1-c1cccc(Cl)c1 | x | x | 5 | x | x
O=C(CCC(=O)c1cccs1)c1cccs1 | x | x | 1 | x | x
O=C1CCCCCN1Cc1ccccc1 | 35 | 0.6 | 4 | 1 | -3
COc1ccc(NS(=O)(=O)c2ccc3c(c2)n(C)c(=O)n3C)cc1 | 27 | 0.7 | 3 | 0.3 | 74*
CCOC(=O)c1sc(NC(=O)CSc2nnc(Cc3ccccc3)o2)c(C#N)c1C | 28 | 0.7 | 6 | 0.1 | 90*
O=C(NC1CCCCC1)c1ccc(N2CCCC2=O)cc1 | -2 | 1 | -10 | 1 | 2
CCOc1ccc(-c2nnc(SCC(=O)Nc3ccc4c(c3)c3ccccc3n4CC)n2N)cc1 | 16 | 0.8 | -2 | 0.7 | 27
Cc1ccc(C)c(C(=O)NC2CC(C)(C)NC(C)(C)C2)c1 | 54* | 0.5 | 12 | 1 | 3
O=C(/C=C/c1ccccc1)NC(=S)Nc1cccnc1 | -8 | 1.1 | 6 | 1 | -3
CCOc1ccc(C(=O)NCCCN(CC)CC)cc1 | -2 | 1 | x | 1 | -2
CC(CCc1ccccc1)NC(=O)C1CCCN(c2nnc(-n3cccc3)s2)C1 (stereo not drawn) | x | x | 3 | x | x
SMILES | CYP2C19 inh | CYP2C19 act | EphB4 antag | CYP2C9 act | CYP2C9 inh
Cc1ccc(-c2nnc(CSc3nnc(C)s3)o2)cc1 | 17 | 0.8 | -3 | 1 | 4
CCOc1ccc(NC(=O)CN(C)CC(=O)Nc2ccccc2C#N)cc1OCC | 16 | 0.8 | -3 | 0.9 | 11
CCCOC(=O)c1ccc(NC(=O)C2C3C=CC(O3)C2C(=O)O)cc1 (stereo not drawn) | 34 | 0.7 | x | 0.9 | 14
CCOC(=O)c1sc2nc(C)cc(C)c2c1NC(=O)c1ccco1 | 2 | 1 | -12 | 1 | 3
CCC(=NCc1ccccc1)c1c(C(F)(F)F)[nH]n(-c2nc3ccccc3s2)c1=O | 68* | 0.3 | -4 | 0.1 | 94*
CC(C)OC(=O)c1cc(NC(=S)Nc2ccc([N+](=O)[O-])cc2)cc(C(=O)OC(C)C)c1 | x | x | 3 | x | x
O=C1C(c2ccccc2)C(c2ccccc2)NC(c2ccccc2)C1c1ccccc1 (stereo not drawn) | -5 | 1.1 | 0 | 0.9 | 12
CNS(=O)(=O)c1ccc(OC)c(-c2nnc3c4ccccc4c(C)nn23)c1 | -3 | 1 | -4 | 1.1 | -5
